Assay [1] is described as follows: qHTS assay to identify small molecule agonists of the hypoxia (HIF-1) signaling pathway - cell viability counter screen (AID 1224844; calls by dose curve; note: nearly all actives have a fitted effect of over 50% in size). The essentials:
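HRE-bla ME-180 cells, 2,000/well in 0.5% dialyzed FBS medium, treated 17 h at 37C with compounds. Viability read in the same wells as the bla reporter, by CellTiter-Glo luminescence after 30 min at room temperature.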
(In general: qHTS replaces the single test concentration by a dilution series.)

The nature of assay [2]: qHTS assay to identify small molecule agonists of H2AX (AID 1224845; active = well fitted activation curve with a large enough effect in the signal ratio in the repeat runs, not every such curve was filed as active; the % refers to the signal ratio). The essentials:
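Wild-type CHO-K1 cells, plated overnight, exposed 3hr at 37C to 15 concentrations (0.76% DMSO final). Lysed, then HTRF anti-pH2AX (S139) cryptate and anti-H2AX-d2 antibodies, 24 hr room temperature; 665/620 nm emission read.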

Assay [3] in a line: qHTS assay to identify small molecule agonists of the hypoxia (HIF-1) signaling pathway (AID 1224846; active = well fitted activation curve with a large enough effect in the signal ratio in the repeat runs, not every such curve was filed as active; the % refers to the signal ratio). The essentials:
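HRE-bla ME-180 beta-lactamase reporter cells in medium with 0.5% dialyzed FBS, pre-incubated 5 h then exposed to compounds 17 h at 37C, 5% CO2; reporter induction read with CCF4-AM FRET substrate.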

The nature of assay [4]: qHTS assay to identify small molecule agonists of H2AX - cell viability counter screen (AID 1224847; calls by dose curve; note: top concentration of the series differs between compounds; nearly all actives have a fitted effect of over 30% in size). The essentials: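 Read-out: CellTiter-Glo luminescence, 30 min RT. Cells: wild-type CHO-K1, 1000/well, 10% FBS, plated overnight at 37C. Treatment: 15 concentrations, 3 hr, 37C, 0.76% DMSO.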
Assay [5] can be described thus: qHTS RealTime-Glo MT Cell Viability Assay in HepG2 cells - 24 hour (AID 1224867). Note: nearly all actives have a fitted effect of over 50% in size. The method in brief: (§1)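 HepG2 cells (600/well) were dispensed with RealTime-Glo reagents, incubated 5 h at 37 °C, then treated with compounds in DMSO for up to 40 h. Nonlytic NanoLuc luminescence reflecting viable cells was read at each stated time point.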
A short description of assay [6]: qHTS RealTime-Glo MT Cell Viability Assay in HEK293 cells - 32 hour (AID 1224868). Note: top concentration of the series differs between compounds; nearly all actives have a fitted effect of over 50% in size. The essentials: (§2)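 HEK293 cells seeded with NanoLuc/prosubstrate reagent, rested 5 h at 37 C, then dosed and kept at 37 C up to 40 h. Nonlytic real-time luminescence from viable cells read at 0, 8, 16, 24, 32 and 40 h.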
A short description of assay [7]: A CellTox Green Cytotoxicity Assay to monitor cytotoxicity in HEK293 cells - 0 hour (AID 1224869). Note: nearly all actives have a fitted effect of over 50% in size. The method in brief: (§3)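 HEK293 cells, 600/well, were preincubated 5 hours and then exposed to compounds at 37 C for up to 40 hours. A cell-impermeant cyanine dye staining dead-cell DNA was read by fluorescence at 0, 8, 16, 24, 32 and 40 h time points.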
A short description of assay [8]: qHTS RealTime-Glo MT Cell Viability Assay in HepG2 cells - 40 hour (AID 1224870). Note: nearly all actives have a fitted effect of over 50% in size. The essentials: (§4)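 HepG2 cells (600/well) mixed with RealTime-Glo MT reagent, settled 5 h at 37 C/5% CO2 before compound addition. Nonlytic NanoLuc luminescence from viable-cell prosubstrate reduction read repeatedly during 40 h treatment at 37 C.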
Assay [9] can be described thus: A CellTox Green Cytotoxicity Assay to monitor cytotoxicity in HEK293 cells - 40 hour (AID 1224871). Note: nearly all actives have a fitted effect of over 45% in size. The essentials:
as §3

The nature of assay [10]: qHTS RealTime-Glo MT Cell Viability Assay in HEK293 cells - 16 hour (AID 1224872). The essentials:
as §2

Assay [11] is described as follows: qHTS RealTime-Glo MT Cell Viability Assay in HepG2 cells - 8 hour (AID 1224873). Note: nearly all actives have a fitted effect of over 55% in size. The essentials: as §4
Assay [12] is described as follows: qHTS RealTime-Glo MT Cell Viability Assay in HEK293 cells - 40 hour (AID 1224874). Note: nearly all actives have a fitted effect of over 50% in size. The following applies: RealTime-Glo luminescence; max response: hits give low values. The method in brief: (§5)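 600 cells/well were plated with the nonlytic NanoLuc/prosubstrate reagent, pre-incubated 5 h, then given 23 nL of compound in DMSO. Incubation at 37 C for 40 h, with luminescence from viable-cell-reduced substrate read repeatedly from 0 h.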

Assay [13] can be described thus: A CellTox Green Cytotoxicity Assay to monitor cytotoxicity in HEK293 cells - 24 hour (AID 1224875). Note: nearly all actives have a fitted effect of over 45% in size. The essentials:
as §3

Assay [14] in a line: A CellTox Green Cytotoxicity Assay to monitor cytotoxicity in HepG2 cells - 16 hour (AID 1224876). Note: nearly all actives have a fitted effect of over 45% in size. The method in brief: (§6)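 HepG2 cells, 600/well, preincubated 5 h with CellTox Green dye, then exposed to Tox21 compounds in DMSO at 37 C for up to 40 h. Dead-cell DNA fluorescence read at the indicated time point.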
The nature of assay [15]: qHTS RealTime-Glo MT Cell Viability Assay in HepG2 cells - 32 hour (AID 1224877). Note: nearly all actives have a fitted effect of over 55% in size. The method in brief:
as §1

A short description of assay [16]: A CellTox Green Cytotoxicity Assay to monitor cytotoxicity in HepG2 cells - 24 hour (AID 1224878). Note: nearly all actives have a fitted effect of over 45% in size. The essentials:
as §6

Assay [17] is described as follows: A CellTox Green Cytotoxicity Assay to monitor cytotoxicity in HepG2 cells - 40 hour (AID 1224879). Note: nearly all actives have a fitted effect of over 40% in size. Note: potency is the fitted concentration of half-maximal effect. The method in brief: as §6
The nature of assay [18]: qHTS RealTime-Glo MT Cell Viability Assay in HEK293 cells - 0 hour (AID 1224880). The essentials:
as §5

The nature of assay [19]: qHTS assay to identify small molecule antagonists of the estrogen related receptor (ERR) signaling pathway from Tox21 library (AID 1224848). Note: nearly all actives have a fitted effect of over 50% in size. The method in brief: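 ERR reporter cell line (from NTP) seeded 2,000 cells/well, rested 6 h at 37 C/5% CO2, then pin-dosed with compounds in DMSO. After 18 h at 37 C, ONE-Glo added; luminescence read after 30 min at room temperature.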

A short description of assay [20]: qHTS assay to identify small molecule agonists of the estrogen related receptor (ERR) signaling pathway from Tox21 library (AID 1224849; calls by dose curve; note: nearly all actives have a fitted effect of over 15% in size). As to conditions: ERR reporter cell line, ONE-Glo luciferase, 18 h; at 92.4 µM (top of the series) unless noted. The method in brief:
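ERR reporter cells (NTP line) pre-incubated 6 hours at 37 C, then exposed to compounds for 18 hours at 37 C. ONE-Glo luciferase luminescence was read after 30 minutes at room temperature.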

SMILES strings stand for the structures. Unmarked numbers belong to inactive results. Results filed as inconclusive are left out. Active and inactive are the calls of the source. Unless noted, calls come from the whole dose curve; as a rule, active = well fitted curve in the direction sought with a large enough effect in the repeat runs; inconclusive = weak or mixed curves; inactive = no such curve, though single readings can be large; an effect the other way counts as inactive or inconclusive.
% is set by controls: 0 for no effect and ±100 for the full control effect.

For the molecule `COC(=O)c1ccccc1S(=O)(=O)NC(=O)Nc1nc(C)nc(OC)n1`, the Potency result in assay [1], in assay [2], in assay [3], in [4], in assay [5] and in assay [6] was “inactive” in each case. For the same molecule, the Potency result in assay [7], in assay [8], in [9], in assay [10], in assay [11] and in assay [13] was “inactive” in each case. Moreover, the Potency entry in [14], in assay [15], in assay [16], in [17] and in [18] was “inactive” in each case. In assay [12], the max response is 0.753%.

For `O=Cc1ccccc1`, the Potency entry in assay [1], in [2], in [3], in assay [4], in [19] and in assay [5] was “inactive” each time. The Potency result in assay [6], in assay [7], in assay [8], in [9], in assay [10] and in assay [11] was “inactive” throughout. In addition, the Potency result in [13], in [14], in assay [15], in [16], in [17] and in [18] was “inactive” each time. Also, the activity change, positive = activation in assay [20] was 7.55%. The max response in assay [12] was 19.9%.

As for `COc1cnc(OC)n2nc(NS(=O)(=O)c3c(OCC(F)F)cccc3C(F)(F)F)nc12`, the Potency entry in assay [1], in assay [2], in [3], in [4], in assay [5] and in assay [6] was “inactive” throughout. For the same molecule, the Potency result in assay [7], in assay [8], in assay [9], in [10], in [11] and in assay [13] was “inactive” throughout. The Potency entry in assay [14], in [15], in assay [17] and in assay [18] was “inactive” throughout. Further, the activity change, positive = activation in assay [20] is 0.129%. The max response in [12] is 16.5%.

`O=[N+]([O-])c1ccccc1-c1ccccc1`: the Potency result in assay [1], in [2], in assay [3], in assay [4], in assay [5] and in [6] was “inactive” each time. Besides, the Potency result in assay [7], in assay [8], in [9], in assay [11], in assay [13] and in [14] was “inactive” each time. The Potency entry in [15], in assay [16], in [17] and in assay [18] was “inactive” each time. Also, the activity change, positive = activation in assay [20] was -1.13%. Moreover, in assay [12], the max response is 4.62%.

Turning to `O=c1[nH]c2cc(Cl)ccc2n1C1CCNCC1`, the Potency result in assay [1], in [2], in [3], in [4], in assay [19] and in assay [5] was “inactive” each time. Further, the Potency result in [6], in assay [7], in assay [8], in assay [9], in [10] and in [11] was “inactive” each time. Further, the Potency entry in assay [13], in assay [14], in [15], in [16], in [17] and in assay [18] was “inactive” throughout. The activity change, positive = activation in assay [20] is 0.0547% [at 42.5 µM]. Moreover, the max response in [12] is 4.84%.

As to `CSSC`, the Potency result in assay [1], in [2], in assay [3], in assay [4], in assay [19] and in [5] was “inactive” each time. Also, the Potency result in assay [7], in assay [8], in assay [9], in assay [11], in assay [13] and in assay [14] was “inactive” each time. Moreover, the Potency result in [15], in assay [16] and in assay [18] was “inactive” throughout. Further, the activity change, positive = activation in [20] was -6.7%. For the same molecule, the Potency in assay [17] was 7.86 µM (active).

As for `CCCCC(CC)COC(=O)c1ccccc1C(=O)OCC(CC)CCCC` (centres undefined), the Potency entry in [1], in [2], in assay [3], in [4], in assay [5] and in assay [6] was “inactive” each time. Also, the Potency entry in assay [7], in assay [8], in assay [9], in assay [10], in assay [11] and in assay [13] was “inactive” each time. Besides, the Potency entry in assay [14], in assay [15], in assay [16], in assay [17] and in assay [18] was “inactive” each time. The max response in assay [12] was 1.87%.

The values above are taken from PubChem BioAssay (Tox21).
